# From ChEMBL document CHEMBL3988442, “University of Dundee, Small-Polar-MMV Screening Library” (2021)
# Among all 48,000 compounds or so, about 13,000 (27%) showed an effect of 50% or more. The list shows a part of the results.
# System: Wolbachia pipientis
# Assay: Anti-Wolbachia Cell-Based Screen
# Assay type: functional
# Set-up: scale not given: in the data most compounds retested in dose-response had high values
# Conditions: 5 µM
row,Structure (SMILES),Percent Effect
1,Cc1cnn(C(C)C2CC2)c1NC(=O)c1ccc(Cn2cnnn2)cc1 (stereo not given),7.746%
2,Cc1nc2c(c(NCC(O)c3ccccc3Cl)n1)CCNCC2 (stereo not given),-5.653%
3,CC(c1nc(C2CC2)no1)N(C)Cc1ccc2c(c1)OCCO2 (stereo not given),0.3167%
4,Cc1cc(C)n(CC2CCCCN2C(=O)c2sccc2C#N)n1 (stereo not given),-7.705%
5,COc1ccccc1-c1noc(CCC(=O)NC(C)Cn2cccn2)n1 (stereo not given),-41.91%
6,COc1ccccc1[C@@H]1CN(Cc2csc(C(C)=O)c2)C[C@H]1C(=O)O,-15.68%
7,c1cncc(NCCNC2CCSCC2)c1,-10.95%
8,Cc1cc(CN(C)C(=O)NCc2ccnc(OC3CCCC3)c2)no1,7.98%
9,CCOc1ccc(CC(CNC(=O)c2sccc2C)C(N)=O)cc1 (stereo not given),1.626%
10,COc1cccc(CNC(=O)c2ccccc2-n2cnc(CN)c2)c1,113.9%
11,Cc1c[nH]c(CN2CC[C@@]3(O)CCN(C(=O)C4CCCC4)C[C@H]3C2)n1,6.79%
12,O=C(CC1Cn2ncnc2NC1=O)Nc1cccc(C(F)(F)F)c1 (stereo not given),102.6%
13,COc1ccc(Br)cc1Cn1nc(C(N)=O)ccc1=O,5.156%
14,CC(NC(=O)CNC(=O)OC(C)(C)C)c1ccc(Cl)s1 (stereo not given),-4.782%
15,CCN(C(=O)c1cc2c([nH]c1=O)CCCC2=O)C1CCCCC1,14.13%
16,COCCN1CC2(CCCN(c3ncnc4[nH]cnc34)C2)CCC1=O (stereo not given),2.898%
17,CCC(C)NS(=O)(=O)Cc1cccc(NC(=O)C(C)C)c1 (stereo not given),-6.422%
18,Cc1ccc(C)n1-c1ccc(C(=O)NCCNc2ncccn2)cc1,4.736%
19,COc1cccc(CN2CC(O)CN(S(C)(=O)=O)CC2=O)c1OC (stereo not given),96.57%
20,CN(CC1CCCCO1)c1nc2c(cc1C(N)=O)CCC2 (stereo not given),-5.698%
21,Cc1ncc2c(n1)CN(c1ncnc3[nH]ccc13)CC2,103%
22,COC(=O)c1ccc2c(-c3ccnc(N[C@@H](C)CO)n3)c[nH]c2c1,96.47%
23,Cc1nc(CN2CCN(C(=O)c3sccc3C3CC3)CC2)oc1C,120.2%
24,CC(C)c1noc(CCC(=O)NCC2CCS(=O)(=O)C2)n1 (stereo not given),6.847%
25,O=C(NCC1CC1)C1CN(C(=O)c2ccnnc2)CC12CCOCC2 (stereo not given),-9.874%
26,CN(Cc1cccc(O)c1)C(=O)c1ccc(CCC(C)(C)O)cc1,-13.77%
27,CCN(CC)CCNC(=O)CCc1c(C)nn(-c2ccccc2Cl)c1C,121.6%

row,Structure (SMILES),Percent Effect
1,CCOCc1nnc2n1CCN(Cc1c(C)noc1C)CC2.O=C(O)C(F)(F)F,-27.85%
2,C=C(C)COc1ccccc1NC(=O)N1CCCCC1CO (stereo not given),-1.415%
3,Cc1ccccc1C(C)(C)CNC(=O)CN(C)c1cnccn1,6.052%
4,CN(C)CCCNC(=O)c1ccc(Cl)cc1Cl,119%
5,Cc1ccc(=O)n(CC2(O)CCN(Cc3c(F)cccc3F)CC2)n1,89.56%
6,CN(C)C(=O)Cc1ccc(NC(=O)NC2CC2)cc1,-3.674%
7,O=C([C@@H]1CC[C@@H]2[C@@H](CCN2c2ncccn2)O1)N1CCCO1,3.223%
8,N#Cc1nccnc1N1CCC(COCc2ccccc2)C1 (stereo not given),-0.4127%
9,CN(c1ccncn1)C1CC2(CCN(C(=O)Cc3cccs3)C2)C1 (stereo not given),98.18%
10,CCc1nnc2n1CCN(Cc1csc(Cc3ccccc3)n1)C2,110.3%
11,CCn1cc(NC(=O)C2CCN(CC(=O)N3CCOCC3)CC2)cn1,-4.13%
12,COc1cccc(CN2CCC3(CCN(c4ncc(C)cn4)C3)C2=O)c1 (stereo not given),-10.16%
13,COCCN1CCN(Cc2ccc(OCc3nccn3C)cc2)CC1,100.2%
14,Cn1nnc2c1CCN(Cc1ccccn1)C2COCc1ccccc1.O=C(O)C(F)(F)F.O=C(O)C(F)(F)F (stereo not given),-46.38%
15,COc1ccc(C(=O)Nc2c(C)nn(C(C)C)c2C)cc1,14.16%
16,O=C(C1CCOCC1)N1CC[C@@H]2[C@H]1CCC(=O)N2c1ccccc1,-23.21%
17,c1cnn(C2CN(Cc3noc(C4CC4)n3)C2)c1,20.24%
18,O=C(O)C(F)(F)F.O=C(c1ccco1)N1CCCC2(CCN(c3nncs3)C2)C1 (stereo not given),102.9%
19,CCCc1nc(C)cc(N2CCC3(CCC(=O)N(C4CC4)C3)CC2)n1,-0.6506%
20,CCS(=O)(=O)N1CCc2ccc(NC(=O)Nc3ccc(F)cc3F)cc21,3.435%
21,CCCn1cc(-c2ccnc(NC3CCc4ccccc43)n2)c(C)n1 (stereo not given),-0.7424%
22,Cn1cccc1CN1CCC2(CCCN(C(=O)c3cccnc3)C2)CC1.O=C(O)C(F)(F)F.O=C(O)C(F)(F)F,3.692%
23,COCCCNS(=O)(=O)c1ccc(N2CCCCS2(=O)=O)cc1,124.1%
24,COc1ccc(-c2n[nH]cc2CN(C)Cc2ccoc2)c(F)c1,10.13%
25,COc1ccccc1CCc1nc(CC2CCN(C)CC2)no1,0.6251%
26,CCCNC(=O)c1ccc(S(=O)(=O)NC2(COC)CCCC2)cc1,-2.263%
27,CN1CCC(N2CC[C@H](c3nc4ccc(C(F)(F)F)cc4[nH]3)C2)CC1,-1.878%

row,Structure (SMILES),Percent Effect
1,N#Cc1cc(F)ccc1NCc1ccc(Cn2cncn2)cc1,1.669%
2,CC(C)NC(=O)c1ccc2c(c1)C(c1nc[nH]n1)CN2S(C)(=O)=O (stereo not given),2.921%
3,Cc1cc(N(C)C)nc(C2CCCN2)n1.Cl.Cl (stereo not given),137.4%
4,Cc1cccc(C)c1OC1CN(Cc2cnc(N3CCOCC3)nc2)C1,-7.257%
5,Cc1n[nH]c(=O)c2c(NC(=O)CN3CCCC(C(F)(F)F)C3)oc(C)c12 (stereo not given),17.73%
6,CNC(=O)C(C)(C)N1CCC[C@H]1C(=O)NCCN(C)C.Cl,11.97%
7,O=C(NCCNc1cccnc1)C(c1cccnc1)N1CCCC1 (stereo not given),-8.824%
8,Cc1ccc(C(=O)N(Cc2ccc(F)cc2)C2CC2)c(=O)[nH]1,-2.478%
9,CC(=O)N1CCCCCC1C1CCN(Cc2nc(C3CC3)no2)CC1 (stereo not given),-6.899%
10,Nc1nc2nc(C3CCCN(C(=O)c4cncs4)C3)ccc2s1 (stereo not given),108.5%
11,O=C(CN1CCCc2cc(F)cc(F)c21)Nc1ccc(Br)cn1,-2.039%
12,COc1ccsc1C(=O)NC1CCN(c2ccc(C#N)cc2)CC1,-30.88%
13,CCc1c(C)nn(CC(=O)NC(C)c2n[nH]c(C)n2)c1C (stereo not given),2.562%
14,CC1(C)CN=C(N2CCN(CC3CCCCO3)CC2)S1 (stereo not given),87.51%
15,COCCn1cnc2ccc(NC(=O)c3ccccn3)cc2c1=O,106.6%
16,Cn1ccnc1-c1cccc(NC(=O)NCCCO)c1,-3.437%
17,CCc1nc(C)c(C(C)N(C)CCc2ccncc2)s1 (stereo not given),1.512%
18,Cc1ccc(C2CCCN2Cc2nc(-c3ccco3)no2)cc1 (stereo not given),6.26%
19,Cc1cccc(NC(=O)N(CCC(F)(F)F)C[C@H](O)CO)c1,-5.672%
20,O=C1CC2(CCN(C(=O)c3ccncc3)CC2)Oc2c(Cl)cc(Cl)cc21,113.6%
21,O=C(CN1CCOC(c2ccccc2C(F)(F)F)C1)NC1CC1 (stereo not given),8.433%
22,Cc1cc(C(=O)N2CCCC3(COCCN(CCN(C)C)C3)C2)no1.O=C(O)C(F)(F)F.O=C(O)C(F)(F)F (stereo not given),-4.031%
23,Cc1noc(C)c1CN1CCc2ncnc(-c3ccc(F)cc3)c2CC1.O=C(O)C(F)(F)F,85.48%
24,CCN(CC)Cc1cc(C(=O)N2CCCC(CC)(C(=O)O)C2)c(C)o1 (stereo not given),1.255%
25,O=C(NC1CCc2[nH]c(=O)ccc2C1)C1CCOCC1 (stereo not given),-2.009%
26,COc1ccc(CCNC(C)c2ccc3[nH]c(=O)[nH]c3c2)cc1OC (stereo not given),106.6%
27,Cc1ccc(C(C)NC(=O)Cc2c(C)nc3c(c2C)c(=O)[nH]n3C)o1 (stereo not given),-8.138%

row,Structure (SMILES),Percent Effect
1,CC(CC#N)N1CCN(C(=O)OC(C)(C)C)CC1 (stereo not given),-8.127%
2,COCc1ccc(CN[C@H]2C[C@@H](Cc3cc(CCO)on3)C2(C)C)o1,-18.1%
3,CN1Cc2ccccc2CC2(CCN(C(=O)N3CCOCC3)CC2)C1=O,102.4%
4,N#CC1C(=O)Nc2c(cnn2C2CCCC2)C12CCCC2 (stereo not given),15.25%
5,CC(C)C(=O)NCCNc1nccc(-c2cc(C(=O)O)ccn2)n1,-18.63%
6,CCc1nc(CN(C)C2CCN(CCc3cccs3)C2)no1 (stereo not given),104.6%
7,CC(C)c1nccc(CN(C)Cc2cnn(-c3ccccc3)c2)n1,112.3%
8,COCCC(=O)N1CCOCC(Cc2ccc3c(ccn3C)c2)C1 (stereo not given),165.7%
9,O=C(c1cc(C2CC2)[nH]n1)N1CCCN(c2nccs2)CC1,-25.45%
10,COCCn1cnnc1CCn1ccnc1-c1ccccc1Cl,-5.954%
11,Cc1[nH]nc(CCC(=O)N2C[C@H]3CC[C@@H]2CN(C(=O)N(C)C)C3)c1C,-18.31%
12,CC(C)(C)n1ccc(C(=O)N2CCCC(c3ncc[nH]3)C2)c1 (stereo not given),-9.494%
13,CC(C)C(=O)N1CCC(NC2CCSCC2)C1 (stereo not given),-5.859%
14,CNc1nccnc1C1CN(Cc2ccc3[nH]ccc3c2)CCO1 (stereo not given),136.6%
15,CCCc1n[nH]c(C2CN(CCCS(C)(=O)=O)CCO2)n1 (stereo not given),8.162%
16,N#Cc1cccc(N2CCCC3(C2)CN(c2nncs2)CCO3)c1 (stereo not given),-22.42%
17,c1cnc(NCc2noc3c2CN(C2CCOC2)CC3)nc1 (stereo not given),-0.4343%
18,Cl.O=C1NCCCCC1NCc1csc(-c2ccccn2)n1 (stereo not given),-2.48%
19,CN(C)C(=O)[C@@]12CCO[C@@H]1CCN(Cc1ccc3c(c1)OCO3)C2.O=C(O)C(F)(F)F,104.9%
20,O=C(c1ccc2ccccc2c1)C1CCCN(C(=O)Cn2cncn2)C1 (stereo not given),2.145%
21,CC(C)NC(=O)[C@H]1C[C@@H]2[C@@H](C1)OCCN2Cc1ccsc1.O=C(O)C(F)(F)F,9.511%
22,Cn1cc(C(=O)N2CCCC(c3cc(O)n(C)n3)C2)cn1 (stereo not given),108%
23,COCC(c1cccc(C(F)(F)F)c1)N(C)C(=O)c1ccncc1 (stereo not given),-9.987%
24,CCC(NC(=O)c1cnc(N(C)C)nc1C)c1ccc(S(C)(=O)=O)cc1 (stereo not given),-15.6%
